Experimental findings from PubChem BioAssay are described below.

A number with no mark means an inactive call. For some of these results: Entries with a potency or affinity are not part of this list. Activity calls are given as the source filed them. Unless noted, the rule behind the calls is not given here.

A short description of experiment [1]: antimalarial activity against Dd2 strain (AID 2302;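 active = growth inhibition above 50% at the single 2 µM test dose, taken to imply half-maximal potency below 2 µM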;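 note: 0% = DMSO untreated growth and 100% = chloroquine plus artemisinin killed control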). The settings on record: P. falciparum Dd2 in RBCs, LDH growth readout, 72 h; at 2 µM; active compounds read high.
Experiment [2] can be described thus: HepG2 cytotoxicity, primary screen, cytotoxicity control for P. falciparum antimalarial project, cell-based, ATP luminescence (AID 2303;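 active = inhibition above 50%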;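 note: 0% = DMSO wells and 100% = digitonin-killed cells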). Conditions: HepG2 viability, 24-48 h, at 10 µM, active compounds read high.
Experiment [3] concerns the target L-lactate dehydrogenase (Plasmodium falciparum (isolate CDC / Honduras)) (UniProt Q27743). Kind of experiment: PfLDH activity inhibition – cell lysate, 3D7 strain, counter-screen for P. falciparum growth inhibition project (AID 2304).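 Note: 0% = vehicle and 100% = reference inhibitor.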 Conditions: P. falciparum 3D7 crude extract, LDH APAD/NBT absorbance; at 2 µM; active compounds read high. In general terms: The purpose of a counterscreen is to sort out artefacts and off-target activity.

Experiment [4] in a line: inhibition of 3D7 malaria parasite growth – strain 3D7 (AID 2306).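 Note: 0% = DMSO wells and 100% = chloroquine plus artemisinin control wells.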 Conditions: P. falciparum 3D7 erythrocytic growth, LDH absorbance, 72 h; at 2 µM; active compounds read high.
Experiment [5] addresses Calcium-dependent protein kinase 1 (Plasmodium falciparum (isolate 3D7)) (UniProt P62344). Kind of experiment: PfCDPK1 kinase inhibitors, biochemical, TCAMS library (AID 1159585; cut-off not given, nearly all actives have IC50 up to about 0.98 µM;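 note: inhibitors leave more ATP so luminescence rises with inhibition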). Conditions: recombinant PfCDPK1, Kinase-Glo ATP depletion luminescence. In general terms: Kinase-Glo reads ATP consumption through a luciferase reaction.
The target of experiment [6] is Plasmodium falciparum protein kinase 6 (PK6, PF3D7_1337100) (UniProt Q8IDW1). In words: PfPK6 kinase inhibitors, biochemical, TCAMS library (AID 1159586). Conditions: recombinant PfPK6, Kinase-Glo ATP depletion luminescence.
The target in experiment [7] is Protein kinase 7 (PK7), Plasmodium falciparum 3D7 (PF3D7_0213400) (UniProt Q7YTF7). Kind of experiment: inhibition of Plasmodium PK7 catalytic activity – biochemical, TCAMS antimalarial set, Kinase-Glo luminescence (AID 1159587). Conditions: recombinant PfPK7, Kinase-Glo ATP depletion luminescence.
In experiment [8] the target is Calcium-dependent protein kinase 4 (Plasmodium falciparum (isolate 3D7)) (UniProt Q8IBS5). In words: PfCDPK4 kinase inhibitors, biochemical, TCAMS library (AID 1159588; cut-off not given, nearly all actives have IC50 up to about 0.91 µM). The settings on record: recombinant PfCDPK4, Kinase-Glo ATP depletion luminescence.
Calcium-dependent protein kinase 4 (Plasmodium falciparum (isolate 3D7)), sequence (Q8IBS5 whole entry, looked up): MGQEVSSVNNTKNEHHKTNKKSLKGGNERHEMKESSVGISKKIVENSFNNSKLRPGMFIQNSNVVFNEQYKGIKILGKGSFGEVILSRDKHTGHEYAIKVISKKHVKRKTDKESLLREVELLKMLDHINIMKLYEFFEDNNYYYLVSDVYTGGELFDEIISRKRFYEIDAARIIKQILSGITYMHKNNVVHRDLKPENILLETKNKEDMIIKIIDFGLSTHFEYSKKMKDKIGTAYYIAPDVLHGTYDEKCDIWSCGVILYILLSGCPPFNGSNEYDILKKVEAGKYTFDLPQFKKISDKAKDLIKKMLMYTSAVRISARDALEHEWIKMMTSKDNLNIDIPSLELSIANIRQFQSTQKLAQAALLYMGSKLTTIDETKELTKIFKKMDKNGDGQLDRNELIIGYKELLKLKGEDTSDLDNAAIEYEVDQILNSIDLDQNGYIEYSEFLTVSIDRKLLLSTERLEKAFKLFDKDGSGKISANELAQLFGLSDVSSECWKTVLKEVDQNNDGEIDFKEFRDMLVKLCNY

Plasmodium falciparum protein kinase 6 (PK6, PF3D7_1337100), sequence (Q8IDW1 1-305): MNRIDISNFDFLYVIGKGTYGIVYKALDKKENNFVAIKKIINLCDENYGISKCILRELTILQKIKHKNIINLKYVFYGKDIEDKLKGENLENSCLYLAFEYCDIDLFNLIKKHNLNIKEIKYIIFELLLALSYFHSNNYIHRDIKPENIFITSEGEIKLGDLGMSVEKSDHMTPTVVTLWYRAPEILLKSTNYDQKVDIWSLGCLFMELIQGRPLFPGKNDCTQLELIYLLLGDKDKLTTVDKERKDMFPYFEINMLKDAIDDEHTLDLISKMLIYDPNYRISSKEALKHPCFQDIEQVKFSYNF
Calcium-dependent protein kinase 1 (Plasmodium falciparum (isolate 3D7)), sequence (P62344 whole entry, looked up): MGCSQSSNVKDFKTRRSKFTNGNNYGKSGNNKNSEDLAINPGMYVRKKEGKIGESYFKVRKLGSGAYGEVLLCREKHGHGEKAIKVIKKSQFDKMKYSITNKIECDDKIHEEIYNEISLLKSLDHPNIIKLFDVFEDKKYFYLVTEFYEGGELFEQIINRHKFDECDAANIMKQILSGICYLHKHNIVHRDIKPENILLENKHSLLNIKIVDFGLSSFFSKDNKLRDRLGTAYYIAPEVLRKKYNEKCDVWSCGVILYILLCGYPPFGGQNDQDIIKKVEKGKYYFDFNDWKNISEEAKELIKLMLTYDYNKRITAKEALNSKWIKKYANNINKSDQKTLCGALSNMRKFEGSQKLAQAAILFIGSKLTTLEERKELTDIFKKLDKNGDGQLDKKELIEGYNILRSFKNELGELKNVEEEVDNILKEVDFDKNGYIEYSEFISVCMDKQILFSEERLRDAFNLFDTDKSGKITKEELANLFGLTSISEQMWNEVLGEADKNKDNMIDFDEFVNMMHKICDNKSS
Protein kinase 7 (PK7), Plasmodium falciparum 3D7 (PF3D7_0213400), sequence (Q7YTF7 1-343): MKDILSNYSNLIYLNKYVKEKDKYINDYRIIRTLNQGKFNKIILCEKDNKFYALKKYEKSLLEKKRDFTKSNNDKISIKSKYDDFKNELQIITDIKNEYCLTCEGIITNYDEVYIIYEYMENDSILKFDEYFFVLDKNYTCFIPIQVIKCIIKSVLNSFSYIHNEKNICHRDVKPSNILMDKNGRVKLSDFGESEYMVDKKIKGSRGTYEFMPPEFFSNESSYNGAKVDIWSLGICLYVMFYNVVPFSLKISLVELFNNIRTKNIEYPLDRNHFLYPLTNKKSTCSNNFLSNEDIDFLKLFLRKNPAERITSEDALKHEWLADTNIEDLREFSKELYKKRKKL
L-lactate dehydrogenase (Plasmodium falciparum (isolate CDC / Honduras)), sequence (Q27743 whole entry, looked up): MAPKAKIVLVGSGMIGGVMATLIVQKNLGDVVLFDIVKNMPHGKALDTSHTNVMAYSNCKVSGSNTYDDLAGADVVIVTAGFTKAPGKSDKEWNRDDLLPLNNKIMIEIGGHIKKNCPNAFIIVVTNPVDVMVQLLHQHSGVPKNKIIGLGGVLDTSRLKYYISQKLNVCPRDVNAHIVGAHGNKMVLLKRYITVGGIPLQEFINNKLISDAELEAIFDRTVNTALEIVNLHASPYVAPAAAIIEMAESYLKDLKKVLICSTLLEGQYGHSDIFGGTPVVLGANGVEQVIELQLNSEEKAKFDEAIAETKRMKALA

Regarding `Cc1ccc(-c2nnc(Nc3ccc(OCC(N)=O)cc3)c3ccccc23)cc1S(=O)(=O)NCC1CCCO1` (stereo not given), the growth inhibition in experiment [1] was 70% (active); in experiment [4], 92% (active). The inhibition – broadly, the relative decrease from the control value, in per cent – in experiment [2] is 0%; in experiment [3] it was -2%. For the same compound, the result in experiment [5], in experiment [6], in experiment [7] and in experiment [8] was inactive.

Consider `CCOC(=O)CNC(=O)N1CCN(C(=O)NCC(=O)OCC)CC1`, for which the results for the growth inhibition in experiment [1] and in experiment [4] were 0% and 93% (active), respectively. Besides, the inhibition in experiment [2] is -9%; in experiment [3], -2%. The outcome in experiment [5], in experiment [6], in experiment [7] and in experiment [8] was inactive.

Turning to `O=C(NCCNc1ccnc(Nc2ccc(F)cc2)n1)Nc1ccccc1F`, the growth inhibition in experiment [1] is 4%; in experiment [4] it was 93% (active). In addition, the values for the inhibition in experiment [2] and in experiment [3] were 22% and 5%, respectively. Besides, the result in experiment [5], in experiment [6], in experiment [7] and in experiment [8] was inactive.

On to `Cc1ccc(NC(=O)c2cccc(C#N)c2)cc1-c1ccc(C(=O)Nc2ccncc2)cc1`, for which the growth inhibition was 64% (active) in experiment [1] and 94% (active) in experiment [4]. The inhibition in experiment [2] was 38%; in experiment [3] it was -1%. The result in experiment [5], in experiment [6], in experiment [7] and in experiment [8] was inactive.

In the case of `O=C(Nc1ccccc1)N(Cc1ccc(-c2cccc(CNCc3ccc4c(c3)OCO4)c2)cc1)C1CCN(Cc2ccccc2)CC1`, the figures for the growth inhibition in experiment [1] and in experiment [4] were 65% (active) and 100% (active), respectively. Besides, the values for the inhibition in experiment [2] and in experiment [3] were 29% and -1%, respectively. Besides, the result in experiment [5], in experiment [6], in experiment [7] and in experiment [8] was inactive.

With `O=C(NCc1cccc2ccccc12)C(c1cc2ccccc2o1)N1CCN(C(c2ccccc2)c2ccccc2)CC1` (stereo not given), the growth inhibition in experiment [1] was 90% (active); in experiment [4], 99% (active). Further, the figures for the inhibition in experiment [2] and in experiment [3] were -3% and -2%, respectively. Moreover, the outcome in experiment [5], in experiment [6], in experiment [7] and in experiment [8] was inactive.

As for `CCC(=O)OC(CCN(CC)CC)(c1ccccc1)c1ccccc1`, the growth inhibition in experiment [1] was 6%; in experiment [4] it was 98% (active). Also, the inhibition in experiment [2] is 30%; in experiment [3], 4%. The outcome in experiment [5], in experiment [6], in experiment [7] and in experiment [8] was inactive.

`CCOC(=O)c1ccc(-n2c(C)cc(C=C3SC(=Nc4ccccc4)N(C4CCCC4)C3=O)c2C)cc1`: the values for the growth inhibition in experiment [1] and in experiment [4] were 61% (active) and 98% (active), respectively. Besides, the inhibition in experiment [2] was 2%; in experiment [3], 0%. In addition, the outcome in experiment [5], in experiment [6], in experiment [7] and in experiment [8] was inactive.

For `Cc1noc(-c2ccc(O)cc2O)c1-c1ccc2c(c1)OCCCO2`, the growth inhibition in experiment [1] is 99% (active); in experiment [4] it was 100% (active). Also, the values for the inhibition in experiment [2] and in experiment [3] were 8% and -4%, respectively. Moreover, the result in experiment [5], in experiment [6], in experiment [7] and in experiment [8] was inactive.

As for `Nc1c(C(=O)NCCCCN2CCN(c3nsc4ccccc34)CC2)sc2ccccc12`, the values for the growth inhibition in experiment [1] and in experiment [4] were -6% and 86% (active), respectively. The inhibition in experiment [2] is 26%; in experiment [3] it was -5%. In addition, the outcome in experiment [5], in experiment [6], in experiment [7] and in experiment [8] was inactive.

Take `COCn1ncc2cc(-c3cccc(NC(=O)c4csc(NC(C)=O)n4)c3)ccc21`: the figures for the growth inhibition in experiment [1] and in experiment [4] were 68% (active) and 89% (active), respectively. Further, the inhibition in experiment [2] was 0%; in experiment [3], 7%. Besides, the outcome in experiment [5], in experiment [6], in experiment [7] and in experiment [8] was inactive.

Take `COc1ccc2nccc([C@@H](O)CN3CCC(NCc4nc5c(F)cccc5[nH]4)CC3)c2c1`: the growth inhibition in experiment [1] was 6%; in experiment [4], 103% (active). Besides, the figures for the inhibition in experiment [2] and in experiment [3] were -6% and -7%, respectively. In addition, the outcome in experiment [5], in experiment [6], in experiment [7] and in experiment [8] was inactive.

For `COc1ccc(-n2ccnc2SCC(=O)Nc2cccc(C(F)(F)F)c2)c(OC)c1`, the figures for the growth inhibition in experiment [1] and in experiment [4] were 88% (active) and 98% (active), respectively. Moreover, the inhibition in experiment [2] was -10%; in experiment [3], 3%. Besides, the outcome in experiment [5], in experiment [6], in experiment [7] and in experiment [8] was inactive.

Regarding `FC(F)(F)c1ccc(COc2cc(Cl)ccc2Cn2ccnc2)cc1`, the figures for the growth inhibition in experiment [1] and in experiment [4] were 0% and 95% (active), respectively. In addition, the figures for the inhibition in experiment [2] and in experiment [3] were 13% and -5%, respectively. Also, the outcome in experiment [5], in experiment [6], in experiment [7] and in experiment [8] was inactive.

As to `Cc1cc(NC(=O)c2ccco2)ccc1OC1CCN(Cc2ccc(C#N)cc2)CC1`, the figures for the growth inhibition in experiment [1] and in experiment [4] were 89% (active) and 92% (active), respectively. Further, the inhibition in experiment [2] is 2%; in experiment [3], -1%. Also, the result in experiment [5], in experiment [6], in experiment [7] and in experiment [8] was inactive.

Take `OCCc1ccc(Nc2nccc(-c3nnc4ccccn34)n2)cc1`: the growth inhibition in experiment [1] is 46%; in experiment [4], 93% (active). The inhibition is 63% (active) in experiment [2] and 6% in experiment [3]. Besides, the result in experiment [5], in experiment [6], in experiment [7] and in experiment [8] was inactive.

`N#CN1CC[C@H](CS(=O)(=O)c2cccc(Br)c2)C1`: the figures for the growth inhibition in experiment [1] and in experiment [4] were 74% (active) and 88% (active), respectively. For the same compound, the inhibition in experiment [2] is 8%; in experiment [3] it was -2%. Moreover, the outcome in experiment [5], in experiment [6], in experiment [7] and in experiment [8] was inactive.

With `COc1ccc(CNC(=O)c2cnc3cc(-c4c(C)noc4C)ccc3c2Nc2ccccc2C(C)(C)C)cc1`, the growth inhibition in experiment [1] is 69% (active); in experiment [4], 99% (active). In addition, the inhibition in experiment [2] was 9%; in experiment [3] it was 0%. The outcome in experiment [5], in experiment [6], in experiment [7] and in experiment [8] was inactive.

In the case of `S=c1nc(-c2ccccc2)n2ccsc2n1`, the results for the growth inhibition in experiment [1] and in experiment [4] were 0% and 95% (active), respectively. Further, the inhibition was 3% in experiment [2] and -6% in experiment [3]. For the same compound, the result in experiment [5], in experiment [6], in experiment [7] and in experiment [8] was inactive.

As to `Cn1nc(-c2cccc(CN[C@@H]3CCc4ccc(O)cc43)c2)c2cnc(NCCCN3CCCC3)nc21`, the figures for the growth inhibition in experiment [1] and in experiment [4] were -2% and 101% (active), respectively. Also, the results for the inhibition in experiment [2] and in experiment [3] were 9% and -3%, respectively. The result in experiment [5], in experiment [6], in experiment [7] and in experiment [8] was inactive.
